Data reported in PubChem BioAssay (NCATS).
“And” between values parts separate entries of the source, which are not always exact repeats. Equal values may be shown once. Inconclusive results are not listed. The source made the active and inactive calls. Calls come from the whole dose curve; as a rule, active = well fitted curve in the direction sought with a large enough effect; inconclusive = small, poorly fitted or top-dose-only effect, or another doubt; inactive = no such curve, though single readings can be large; an effect the other way counts as inactive or inconclusive.

Assays:
[1] = tested on: UISO; experiment: qHTS assay to identify novel small-molecules to repurpose for Merkel cell carcinoma treatment (AID 1296009); details: MCC and control cell lines, CellTiter-Glo viability, 72 h; series mostly up to 46 µM; note: nearly all actives have a fitted effect of over 60% in size
Outline: (§1)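 Cells were incubated with compound for 72 hr at 37 degree celsius before CellTiter-Glo addition. Luminescence was normalized with no-cell wells as full cytotoxicity and DMSO as baseline.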

[2] = tested on: WaGa; experiment: as above; details: MCC and control cell lines, CellTiter-Glo viability, 72 h; series mostly up to 46 µM
Outline: as §1

[3] = tested on: C33A; experiment: Primary qHTS to identify gynecologic anti-cancer compounds using libraries of approved drugs and bioactive compounds (AID 1345084); details: Gynecologic cancer cell panel viability, ATPlite luminescence, 48 h; series mostly up to 57.5 µM; note: nearly all actives have a fitted effect of over 55% in size
Outline: (§2)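 Cell viability after 48 h drug treatment, ATPlite luminescence readout; five doses.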

[4] = tested on: CAOV3; experiment: as above; details: Gynecologic cancer cell panel viability, ATPlite luminescence, 48 h; series mostly up to 57.5 µM
Outline: as §2

[5] = tested on: CASKI; experiment: as above; details: Gynecologic cancer cell panel viability, ATPlite luminescence, 48 h; series mostly up to 57.5 µM
Outline: as §2

[6] = tested on: Es-2; experiment: as above; details: Gynecologic cancer cell panel viability, ATPlite luminescence, 48 h; series mostly up to 57.5 µM
Outline: as §2

[7] = tested on: HeLa; experiment: as above; details: Gynecologic cancer cell panel viability, ATPlite luminescence, 48 h; series mostly up to 57.5 µM
Outline: as §2

[8] = tested on: Hek293T; experiment: as above; details: Gynecologic cancer cell panel viability, ATPlite luminescence, 48 h, control line for the selectivity index; series mostly up to 57.5 µM
Outline: as §2

[9] = tested on: NIH3T3; experiment: qHTS assay to identify novel small-molecules to repurpose for Merkel cell carcinoma treatment (AID 1296009); details: MCC and control cell lines, CellTiter-Glo viability, 72 h; at 44.8 µM (top of the series) unless noted; note: nearly all actives have a fitted effect of over 60% in size
Outline: as §1

[10] = tested on: MKL-2; experiment: as above; details: MCC and control cell lines, CellTiter-Glo viability, 72 h; series mostly up to 46 µM
Outline: as §1
% is set by controls: 0 for no effect and ±100 for the full control effect; potency is the fitted concentration of half-maximal effect.

C[C@]12CC[C@H](O)CC1=CCC1C2CC[C@]2(C)C(n3cnc4ccccc43)=CCC12 (stereo not given in full)
inactive: Potency [1] | Potency [2] | Potency [3] | Potency [4] | Potency [5] | Potency [6] | Potency [7] | Potency [8]

Cn1cc(-c2[nH]c3cc(NC(=O)[C@H](N)C4CCCCC4)cc4c3c2C=NNC4=O)cn1
active: Potency [1] 0.418 µM | Potency [2] 2.64 µM
inactive: Potency [5]

CC(NCc1ccc2c(c1)nc(NC(=O)c1ccc(-c3cn[nH]c3)s1)n2CC(C)(C)O)C(C)(C)C (stereo not given)
active: Potency [1] 1.32 µM | Potency [2] 0.526 µM

Cc1cc(Nc2cc(CN3CCOCC3)c3nc(C)c(Cc4ccc(Cl)cc4F)n3n2)n[nH]1
inactive: Potency [3] | Potency [4] | Potency [5] | Potency [8]
active: Potency [1] 23.5 µM | Potency [7] 14.1 µM

CC(=O)Nc1sc2c(c1-c1nc3ccccc3s1)CNC2
inactive: Potency [3] | Potency [4] | Potency [5] | Potency [7]
active: Potency [1] 8.33 µM

CCc1cc2c(cc1N1CCC(N3CCOCC3)CC1)C(C)(C)c1[nH]c3cc(C#N)ccc3c1C2=O
inactive: Potency [1] | Potency [2] | Potency [3] | Potency [5] | Potency [6] | Potency [7] | Potency [8]

CN(C1CCc2c(c3ccccc3n2CC(=O)O)C1)S(=O)(=O)c1ccc(F)cc1 (stereo not given)
inactive: outcome [9] | Potency [1] | Potency [3] | Potency [5] | Potency [6] | Potency [7] | Potency [8]
active: Potency [2] 5.9 µM

COc1cc(C(=O)NS(=O)(=O)c2ccccc2C)ccc1Cc1cn(C)c2ccc(NC(=O)OC3CCCC3)cc12
inactive: Potency [2] | Potency [3] | Potency [4] | Potency [5] | Potency [6] | Potency [7] | Potency [8]
active: Potency [1] 20.9 µM

CN1CC[C@@H](c2c(O)cc(O)c3c(=O)cc(-c4ccccc4Cl)oc23)[C@@H](O)C1
active: Potency [1] 0.264 µM

Cn1c2ccccc2c2c3c(c4c5ccccc5n(CCC#N)c4c21)CNC3=O
inactive: Potency [3] | Potency [5] | Potency [7] | Potency [8]
active: Potency [1] 2.09 µM | Potency [2] 6.62 µM

O=C(O)C1(Cc2cccc(Nc3nccs3)n2)CCC(Oc2cccc(Cl)c2F)CC1 (stereo not given)
inactive: Potency [10] | Potency [3] | Potency [5] | Potency [6] | Potency [8]
active: Potency [7] 6.31 µM

NC(=O)c1c(OCc2c(F)cc(Br)cc2F)nsc1NC(=O)NCCCCN1CCCC1
inactive: Potency [10] | Potency [3] | Potency [6] | Potency [7] | Potency [8]

COc1ccc2c(c1)CC[C@@H](CN(C)CC(=O)O)[C@H]2c1ccccc1
inactive: outcome [9] | Potency [3] | Potency [4] | Potency [5] | Potency [6] | Potency [7] | Potency [8]

COc1ccc(OC)c(-c2nnc3ccc(-c4ccc(OC)c(O[C@@H]5CCOC5)c4)nn23)c1
active: Potency [10] 18.7 µM | Potency [7] 22.4 µM

CC(C)(O)c1cc2nc(-c3cnc(N)nc3)nc(N3CCOCC3)c2s1
active: Potency [3] 3.55 µM | Potency [7] 3.98 µM | Potency [8] 2 µM
inactive: Potency [10]

C=CC(=O)Nc1cc2c(Nc3ccc(F)c(Cl)c3)ncnc2cc1C#CC(C)(C)N1CCN(C)CC1
active: Potency [1] 7.43 µM | Potency [2] 5.26 µM

COc1cc(=C2C=c3ccccc3=N2)[nH]c1=Cc1[nH]c(C)cc1C
active: Potency [1] 13.2 µM | Potency [2] 23.5 µM

COCCOc1ccc2c(c1)ncn2-c1ccc2cccc(N3CCC(N)CC3)c2n1
active: Potency [1] 26.4 µM | Potency [2] 20.9 µM | Potency [6] 28.2 µM

COc1cccc2nc(-c3cccs3)nc(NN3C(=O)C=C(C)C3=O)c12
active: Potency [10] 0.935 µM | Potency [3] 31.6 µM | Potency [6] 2.51 µM | Potency [8] 1.41 µM

COCCn1c2c([n+](Cc3cnccn3)c1C)C(=O)c1ccccc1C2=O
active: Potency [1] 0.0187 µM | Potency [2] 0.0132 µM

CS(=O)(=O)c1ccc(-c2cnc(N)c(C(=O)Nc3ccccc3)n2)cc1
inactive: Potency [1] | Potency [2] | Potency [3] | Potency [4] | Potency [5] | Potency [7] | Potency [8]

C=CC(=O)Nc1cccc(Oc2nc(Nc3ccc(N4CCN(C)CC4)cc3)ncc2Cl)c1
active: Potency [10] 8.33 µM | Potency [4] 7.94 µM | Potency [5] 10 µM | Potency [7] 7.94 µM
inactive: Potency [6]

C[C@@H]1COC(Nc2ccc3ncnc(Nc4ccc(OCc5nccs5)c(Cl)c4)c3c2)=N1
inactive: outcome [9] | Potency [7]

CN(c1ncccc1CNc1nc(Nc2ccc3c(c2)CC(=O)N3)ncc1C(F)(F)F)S(C)(=O)=O
active: Potency [1] 11.8 µM | Potency [2] 8.33 µM

O=C(Nc1cc(C(F)(F)F)cc(C(F)(F)F)c1)c1cc(Cl)ccc1O
active: Potency [1] 2.35 µM | Potency [3] 3.16 µM | Potency [5] 3.55 µM | Potency [6] 5.01 µM | Potency [7] 2.24 µM | Potency [8] 2.51 µM

Cc1cc(Nc2cc(NC(=O)c3c(Cl)cccc3Cl)ccn2)nc(N)n1
active: Potency [1] 1.18 µM | Potency [2] 2.35 µM

CC(C)(C)NC(=O)[C@H]1CN(Cc2cccnc2)CCN1C[C@@H](O)C[C@@H](Cc1ccccc1)C(=O)N[C@H]1c2ccccc2C[C@H]1O
inactive: Potency [1] | Potency [2]

c1nc2nc(Nc3ccc(N4CCOCC4)cc3)nc(NC3CCCCC3)c2[nH]1
active: Potency [10] 16.6 µM | Potency [7] 2.82 µM
inactive: Potency [3] | Potency [6] | Potency [8]

C[C@@H](Oc1cc(-c2cnn(C3CCNCC3)c2)cnc1N)c1c(Cl)ccc(F)c1Cl
active: Potency [1] 14.8 µM | Potency [2] 23.5 µM | Potency [3] 20 µM | Potency [5] 14.1 µM | Potency [7] 3.55 µM and 14.1 µM | Potency [8] 25.1 µM

Fc1cc(-c2cccc3ncc(-c4cnn(C5CCNCC5)c4)nc23)cc(F)c1CN1CCOCC1
inactive: Potency [7] | Potency [8]

Nc1nc(Nc2ccc(S(N)(=O)=O)cc2)nn1C(=O)c1c(F)cccc1F
active: Potency [1] 13.2 µM | Potency [7] 22.4 µM

Cc1cc(Nc2nc(N[C@@H](C)c3ccc(F)cc3)c(C#N)cc2F)n[nH]1
inactive: Potency [3]
active: Potency [6] 14.1 µM | Potency [7] 5.62 µM

O=C(Cc1ccc(-c2ccc(OCCN3CCOCC3)cc2)cn1)NCc1ccccc1
active: Potency [1] 0.0469 µM | Potency [6] 1.58 µM | Potency [7] 1.58 µM
inactive: Potency [5]

Nc1ncnc2c1c(-c1cnc3[nH]ccc3c1)nn2C1CCCC1
active: Potency [1] 4.69 µM | Potency [5] 11.2 µM | Potency [6] 10 µM | Potency [7] 10 µM | Potency [8] 7.94 µM

NC(=O)c1cccc2cn(-c3ccc([C@@H]4CCCNC4)cc3)nc12
active: Potency [2] 10.5 µM
inactive: Potency [3] | Potency [4] | Potency [5] | Potency [7] | Potency [8]

C=CC(=O)Nc1cc2c(Nc3ccc(F)c(Cl)c3)ncnc2cc1OCCCN1CCOCC1
inactive: Potency [6] | Potency [7] | Potency [8]
active: Potency [5] 8.91 µM

COc1cc2c(Oc3ccc(-c4cnc(Nc5ccc(F)cc5)n(C)c4=O)cc3F)ccnc2cc1OCCCN1CCOCC1
active: Potency [1] 11.8 µM
inactive: Potency [3] | Potency [5] | Potency [8]

Cc1c(NC(=O)OC[C@@H]2COCCN2)cn2ncnc(Nc3ccc4c(cnn4Cc4cccc(F)c4)c3)c12
inactive: Potency [2] | Potency [3] | Potency [6] | Potency [7] | Potency [8]

COC(=O)Nc1ccc(-c2nc(N3CCOCC3)c3cnn(C4CCN(Cc5cccnc5)CC4)c3n2)cc1
active: Potency [1] 1.87 µM | Potency [4] 8.91 µM | Potency [6] 4.47 µM | Potency [7] 25.1 µM | Potency [8] 2.24 µM

COc1c(OCCCN2CCOCC2)ccc2c3n(c(=NC(=O)c4cnc(N)nc4)nc12)CCN3
inactive: activity change, negative = cytotoxicity [4] -27.2% [at 11.6 µM]
active: Potency [3] 0.316 µM | Potency [5] 0.112 µM | Potency [7] 1 µM

CC(=O)c1c(C)c2cnc(Nc3ccc(N4CCNCC4)cn3)nc2n(C2CCCC2)c1=O
inactive: Potency [2] | activity change, negative = cytotoxicity [3] 9.39% [at 6.55 µM] | activity change, negative = cytotoxicity [4] 11.3% [at 6.55 µM] | activity change, negative = cytotoxicity [5] 12% [at 6.55 µM] | activity change, negative = cytotoxicity [6] 0.0946% [at 6.55 µM] | activity change, negative = cytotoxicity [7] -1.33% [at 6.55 µM] | activity change, negative = cytotoxicity [8] 25.4% [at 6.55 µM]

O=C(Nc1ncc(-c2cc(C(F)F)nn2-c2c(Cl)cccc2Cl)s1)C1CC1
active: Potency [6] 3.16 µM | Potency [7] 2.51 µM

COc1cccc(-c2ccc(NC(=O)C3=C(C(=O)O)CCC3)c(F)c2)c1
inactive: Potency [3] | Potency [5]
active: Potency [2] 23.5 µM

CN(C)CC(C)(C)CNc1nn2c(-c3ccccc3)nnc2cc1C1CCC1
active: Potency [2] 0.662 µM
inactive: Potency [3] | Potency [5] | Potency [6] | Potency [7] | Potency [8]

C=CCn1c(=O)c2cnc(Nc3ccc(N4CCN(C)CC4)cc3)nc2n1-c1cccc(C(C)(C)O)n1
active: Potency [1] 3.72 µM | Potency [3] 1.41 µM | Potency [5] 3.16 µM | Potency [6] 1.26 µM | Potency [7] 0.708 µM | Potency [8] 0.631 µM

COC(=O)C1=C(C)NC(C)=C(C(=O)OCCN2CCN(C(c3ccccc3)c3ccccc3)CC2)C1c1cccc([N+](=O)[O-])c1 (stereo not given)
inactive: Potency [5] | Potency [6] | Potency [7] | Potency [8]

COC(=O)Nc1nc2ccc(C(=O)c3ccc(F)cc3)cc2[nH]1
inactive: Potency [3] | Potency [4]
active: Potency [6] 8.91 µM | Potency [7] 3.98 µM

CS(=O)(=O)N1CCN(Cc2cc3nc(-c4cccc5[nH]ncc45)nc(N4CCOCC4)c3s2)CC1
active: Potency [1] 1.32 µM | Potency [7] 3.55 µM | Potency [8] 2.51 µM

COC(=O)c1ccc2c(C(=Nc3ccc(N(C)C(=O)CN4CCN(C)CC4)cc3)c3ccccc3)c(O)[nH]c2c1
inactive: Potency [3] | Potency [5] | Potency [6] | Potency [8]

Cc1nc(N)ncc1-c1nc(N2CCOCC2)c2sc(C(C)(C)O)cc2n1
active: Potency [3] 1.78 µM | Potency [5] 0.501 µM | Potency [8] 3.16 µM

CCNC(=O)Nc1ccc2ncc(Nc3ccc(C)cc3)nc2n1
inactive: Potency [3] | Potency [4] | Potency [5] | Potency [6] | Potency [7] | Potency [8]

CC1(O)CC(c2nc(-c3ccc4ccc(-c5ccccc5)nc4c3)c3c(N)nccn23)C1 (stereo not given)
inactive: Potency [3] | Potency [5] | Potency [6] | Potency [8]
active: Potency [1] 0.662 µM
